Inconclusive results are not listed. Entries that show only a call come without a potency. The source made the active and inactive calls. Unless noted, calls follow the shape of the dose curve; as a rule, active = well fitted curve in the direction sought with a large enough effect; inconclusive = small, poorly fitted or top-dose-only effect, or another doubt; inactive = no such curve, though single readings can be large; an effect the other way counts as inactive or inconclusive.
What was measured:
[1] = Validation of Assay for Modulators of Lamin A Splicing (AID 1459; active = well fitted curve in the direction sought with a large enough effect in the signal ratio; the % refers to the signal ratio;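 also: cells exposed to compound for two days before reading; ratio rise marks activators and ratio drop marks inhibitors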)
Procedure, shortened: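 Splicing correction read as GFP (500-530 nm) over DsRed2 (575-640 nm) object intensity after 48 h compound exposure of reporter HeLa S3 clones (600 cells/well, 2% FBS medium); ancitabine and cycloheximide titrations, 0.5% DMSO as vehicle.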

[2] = biological target: DNA repair nuclease/redox regulator APEX1 (Homo sapiens) (UniProt P27695); assay: qHTS Validation Assay for Inhibitors of the Human Apurinic/apyrimidinic Endonuclease 1 (APE1) (AID 1705;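 also: TAMRA fluorescence gain over two minutes as APE1 cuts a quenched THF abasic duplex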)
Procedure, shortened: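 Activity read as rising fluorescence (598 nm emission, 525 nm excitation) from incision of a TAMRA/BHQ-2 duplex carrying a THF abasic site (50 nM). Compound and enzyme sat 15 min at RT before substrate start; signal change between first and third 60-s reads.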

[3] = Counterscreen for APE1 Inhibitors: Fluorescent Dye Displacement Validation Assay (AID 1707)
Procedure, shortened: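 Assay buffer: Tris-HCl pH7.5 with 50mM NaCl, 2 mM MgCl2, 0.01% Tween-20. Dye 250 nM, duplex 50 nM final. Readout: decrease in ThO endpoint fluorescence, 480 nm excitation, 540 nm emission.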

[4] = biological target: Endonuclease 4 (Escherichia coli (strain K12)) (UniProt P0A6C1); assay: Counterscreen for APE1 Inhibitors: qHTS Validation Assay for Inhibitors of Endonuclease IV (AID 1708)
Procedure, shortened: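 qHTS concentration-response format; LOPAC1280 tested under APE1-screen conditions. 2 nM enzyme, 15 min compound preincubation at RT, then 50 nM TAMRA/BHQ-2 abasic substrate; kinetic fluorescence read, three reads at 60 s intervals.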

[5] = biological target: Ferritin light chain (Equus caballus) (UniProt P02791); assay: qHTS Validation Assay for Identification of Novel General Anesthetics (AID 2323)
Procedure, shortened: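 Competitive displacement of the profluorescent anesthetic 1-AMA (50% saturated, PBS) from 10 uM apoferritin, 10 min, room temperature. Activity is normalized 380/535 nm fluorescence; concentration-response fitted with a four-parameter Hill equation.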

[6] = biological target: ATP-dependent DNA helicase Q1 (Homo sapiens) (UniProt P46063); assay: qHTS Validation Assay for Inhibitors of RecQ-Like Dna Helicase 1 (RECQ1) (AID 2353)
Procedure, shortened: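 50 nM RECQ1T1 preincubated 15 min with compound in Tris pH 8.0 buffer with MgCl2, DTT, Tween-20 and 2.5 ug/ml poly(dI-dC); started with 200 nM TAMRA/BHQ-2 forked duplex and 2 mM ATP. Unwinding read as fluorescence (525/598 nm), two reads 2 h apart.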

[7] = Validation screen for inhibitors of Lassa infection (AID 463096; calls by dose curve)
[8] = Validation screen for small molecules that induce DNA re-replication in MCF 10A normal breast cells (AID 463097); also: nearly all actives have a fitted effect of over 60% in size
Procedure, shortened: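 Read-out is Hoechst total nuclear intensity by fluorescence scanning imager, flagging increased high-DNA-content nuclei. Compounds were incubated with MCF 10A cells for 48 hr (37 C, 5% CO2) before 40 min staining.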

[9] = biological target: M-phase phosphoprotein 8 (Homo sapiens) (UniProt Q99549); assay: qHTS Validation Assay for Inhibitors for MPP8 Chromodomain Interactions with Methylated Histone Tails (AID 488949); also: nearly all actives have a fitted effect of over 55% in size; also: potency is read from the fitted curve at half-maximal effect;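 as to activity change, negative = inhibition: AlphaScreen signal from MPP8 chromodomain bound to biotinylated H3K9me3 peptide; top concentration of the series differs between compounds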
Procedure, shortened: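 AlphaScreen proximity signal from streptavidin donor and Ni-chelate acceptor beads (10 ug/mL each) reported binding of MPP8 to trimethyl-K9 H3(1-18) peptide, both at 50 nM. The complex formed 30 min before a 30 min compound exposure at room temperature, in PBS pH 7.4.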

[10] = biological target: Transient receptor potential cation channel subfamily V member 1 (Homo sapiens) (UniProt Q8NER1); assay: HTS Assay for Compounds that Act as Enhancers of the Vanilloid Receptor 1 (AID 488979)
Procedure, shortened: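 Calcium influx kinetics via Fluo-8 (480/520 nm) in TRPV1-expressing cells, 2000/well cultured overnight at 35.5C. Compound-alone read 3 min (agonist phase), followed by EC20 capsaicin challenge for 2 min (enhancer phase).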

[11] = biological target: Thyrotropin receptor (Homo sapiens) (UniProt P16473); assay: qHTS Assay for Antagonists of the Thyroid Stimulating Hormone Receptor (AID 488980)
Procedure, shortened: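 Inhibition of cAMP raised by EC80 TSH (4 nM final) was read by HTRF, with lysate cAMP competing against cAMP-d2 for cryptate antibody after 30 min at room temperature. The cells were transfected HEK293 held in phosphodiesterase inhibitor RO 20-1724 at 70 uM.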

[12] = biological target: Thyrotropin-releasing hormone receptor (Homo sapiens) (UniProt P34981); assay: qHTS for Small Molecule Agonists and Allosteric Enhancers of Human TRH Receptor: Validation Screen for Agonists (AID 493127;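 active = calcium activation more than 3 SD above the typical response in the agonist read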); conditions: TRH receptor agonist cell assay; at 2 µM; stronger effect = higher value
Procedure, shortened: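 TRHR cells loaded with fluo-8 calcium dye; FDSS kinetic fluorescence (Ex 480/Em 530) read at 1 s/cycle after 23 nL compound addition. Agonist-mode calcium response recorded before the 10 nM TRH (EC20) addition.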

[13] = Validation screen for small molecules that induce DNA re-replication in SW480 colon adenocarcinoma cells (AID 504364)
Procedure, shortened: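 SW480 cells (250/well) exposed 48 h at 37 C, 5% CO2, then Hoechst-stained 40 min. Nuclear DNA content imaged by fluorescence scanning (405 nm excitation, 500-530 nm emission); re-replication scored as increased nuclei with elevated intensity.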

[14] = qHTS Assay for Lipid Storage Modulators (AID 1519; calls by dose curve); conditions: Drosophila S3 cells, BODIPY lipid droplet/cell ratio, laser cytometry, cells loaded with oleic acid; for activity change, negative = inhibition: at 57.5 µM (top of the series)
Procedure, shortened: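 Cells seeded at 5,000 per well were treated with compounds over a concentration series and loaded with oleic acid (400 uM, as added). Lipid droplet fluorescence (488 nm excitation, 500-530 nm channel) was read by laser-scanning cytometry and normalized to 20 uM Triacsin C.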

[15] = Primary qHTS for inhibitors of SARS-S pseudo-typed particle cell entry (AID 1479145; calls by dose curve; also: nearly all actives have a fitted effect of over 45% in size); conditions: outcome: dose series up to 57.1 µM unless noted
[16] = Primary qHTS for Huh7 cytotoxicity: counterscreen for inhibitors of MERS-S pseudotyped particle cell entry (AID 1479147; calls by dose curve); conditions: outcome: dose series up to 57.1 µM unless noted
[17] = Primary qHTS for inhibitors of MERS-S pseudo-typed particle cell entry (AID 1479149; calls by dose curve; also: nearly all actives have a fitted effect of over 60% in size); conditions: outcome: dose series up to 57.1 µM unless noted
[18] = measured here: cell count channel max response
[19] = measured here: lipid channel max response

Chain of DNA repair nuclease/redox regulator APEX1 (Homo sapiens) (P27695 whole entry, looked up): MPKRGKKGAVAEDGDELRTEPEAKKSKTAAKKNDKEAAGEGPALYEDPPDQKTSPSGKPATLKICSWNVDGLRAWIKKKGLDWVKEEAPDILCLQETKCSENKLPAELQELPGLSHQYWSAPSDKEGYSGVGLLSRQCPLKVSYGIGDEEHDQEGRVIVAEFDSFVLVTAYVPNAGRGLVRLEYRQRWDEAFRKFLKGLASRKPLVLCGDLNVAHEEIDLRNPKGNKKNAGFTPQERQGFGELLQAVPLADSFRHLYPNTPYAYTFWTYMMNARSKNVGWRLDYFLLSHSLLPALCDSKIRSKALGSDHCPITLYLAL
Chain of Thyrotropin-releasing hormone receptor (Homo sapiens) (P34981 whole entry, looked up): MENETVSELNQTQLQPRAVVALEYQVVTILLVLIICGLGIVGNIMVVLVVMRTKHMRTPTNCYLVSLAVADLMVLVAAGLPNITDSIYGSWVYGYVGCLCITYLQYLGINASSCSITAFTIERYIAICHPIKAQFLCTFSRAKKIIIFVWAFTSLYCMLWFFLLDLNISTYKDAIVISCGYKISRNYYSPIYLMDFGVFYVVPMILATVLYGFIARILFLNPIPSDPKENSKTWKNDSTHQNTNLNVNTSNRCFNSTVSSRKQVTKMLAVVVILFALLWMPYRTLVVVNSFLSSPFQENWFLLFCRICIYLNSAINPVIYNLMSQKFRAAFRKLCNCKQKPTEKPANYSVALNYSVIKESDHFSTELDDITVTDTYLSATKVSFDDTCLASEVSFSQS
Chain of M-phase phosphoprotein 8 (Homo sapiens) (Q99549 whole entry, looked up): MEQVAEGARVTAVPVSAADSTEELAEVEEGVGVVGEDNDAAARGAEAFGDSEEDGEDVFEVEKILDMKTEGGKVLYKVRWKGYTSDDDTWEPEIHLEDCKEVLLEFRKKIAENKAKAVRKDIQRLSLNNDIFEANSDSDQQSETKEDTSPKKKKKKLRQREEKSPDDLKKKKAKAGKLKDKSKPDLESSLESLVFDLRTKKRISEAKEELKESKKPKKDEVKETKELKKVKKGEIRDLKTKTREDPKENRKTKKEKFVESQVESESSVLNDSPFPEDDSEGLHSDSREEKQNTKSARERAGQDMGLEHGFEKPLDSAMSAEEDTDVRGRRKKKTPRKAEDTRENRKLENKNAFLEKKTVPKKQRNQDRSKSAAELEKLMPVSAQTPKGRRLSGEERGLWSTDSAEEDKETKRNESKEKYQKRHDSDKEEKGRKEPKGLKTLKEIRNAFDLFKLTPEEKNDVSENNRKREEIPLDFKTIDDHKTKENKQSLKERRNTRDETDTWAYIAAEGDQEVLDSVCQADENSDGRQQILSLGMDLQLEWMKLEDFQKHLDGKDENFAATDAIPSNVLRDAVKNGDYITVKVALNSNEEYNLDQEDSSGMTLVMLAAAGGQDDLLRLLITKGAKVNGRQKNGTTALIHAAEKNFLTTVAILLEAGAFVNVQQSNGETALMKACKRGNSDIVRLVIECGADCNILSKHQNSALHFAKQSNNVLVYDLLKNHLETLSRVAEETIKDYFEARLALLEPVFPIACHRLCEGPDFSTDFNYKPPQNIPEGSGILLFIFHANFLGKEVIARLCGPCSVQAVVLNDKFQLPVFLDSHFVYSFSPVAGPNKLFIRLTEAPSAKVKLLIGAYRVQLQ
Chain of Transient receptor potential cation channel subfamily V member 1 (Homo sapiens) (Q8NER1 whole entry, looked up): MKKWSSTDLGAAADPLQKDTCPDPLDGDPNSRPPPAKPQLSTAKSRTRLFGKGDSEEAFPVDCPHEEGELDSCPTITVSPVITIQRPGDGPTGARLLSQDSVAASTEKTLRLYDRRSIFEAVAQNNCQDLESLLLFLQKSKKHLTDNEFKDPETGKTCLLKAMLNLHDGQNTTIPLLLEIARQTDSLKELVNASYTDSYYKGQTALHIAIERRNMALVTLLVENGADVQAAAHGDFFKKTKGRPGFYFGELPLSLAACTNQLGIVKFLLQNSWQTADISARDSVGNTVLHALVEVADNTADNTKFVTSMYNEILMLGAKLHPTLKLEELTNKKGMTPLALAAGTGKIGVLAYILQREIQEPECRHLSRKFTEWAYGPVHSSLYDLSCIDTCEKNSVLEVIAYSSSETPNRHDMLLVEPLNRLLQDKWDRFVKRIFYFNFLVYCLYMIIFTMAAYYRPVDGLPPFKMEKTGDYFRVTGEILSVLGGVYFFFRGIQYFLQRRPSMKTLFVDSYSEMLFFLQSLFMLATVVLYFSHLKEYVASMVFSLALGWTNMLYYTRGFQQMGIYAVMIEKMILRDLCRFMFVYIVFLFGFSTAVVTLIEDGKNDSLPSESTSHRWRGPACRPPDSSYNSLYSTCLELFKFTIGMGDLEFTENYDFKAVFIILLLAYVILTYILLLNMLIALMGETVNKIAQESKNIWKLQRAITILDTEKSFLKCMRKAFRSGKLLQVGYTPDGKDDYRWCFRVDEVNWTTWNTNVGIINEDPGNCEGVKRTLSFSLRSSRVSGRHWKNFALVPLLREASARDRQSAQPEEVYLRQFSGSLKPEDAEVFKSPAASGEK
Chain of Ferritin light chain (Equus caballus) (P02791 2-175 limits assumed): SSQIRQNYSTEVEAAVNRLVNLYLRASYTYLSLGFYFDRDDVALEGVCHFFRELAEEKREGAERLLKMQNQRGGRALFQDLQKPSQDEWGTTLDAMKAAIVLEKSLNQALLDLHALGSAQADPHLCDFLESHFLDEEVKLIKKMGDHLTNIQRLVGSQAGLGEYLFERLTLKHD
Chain of ATP-dependent DNA helicase Q1 (Homo sapiens) (P46063 whole entry, looked up): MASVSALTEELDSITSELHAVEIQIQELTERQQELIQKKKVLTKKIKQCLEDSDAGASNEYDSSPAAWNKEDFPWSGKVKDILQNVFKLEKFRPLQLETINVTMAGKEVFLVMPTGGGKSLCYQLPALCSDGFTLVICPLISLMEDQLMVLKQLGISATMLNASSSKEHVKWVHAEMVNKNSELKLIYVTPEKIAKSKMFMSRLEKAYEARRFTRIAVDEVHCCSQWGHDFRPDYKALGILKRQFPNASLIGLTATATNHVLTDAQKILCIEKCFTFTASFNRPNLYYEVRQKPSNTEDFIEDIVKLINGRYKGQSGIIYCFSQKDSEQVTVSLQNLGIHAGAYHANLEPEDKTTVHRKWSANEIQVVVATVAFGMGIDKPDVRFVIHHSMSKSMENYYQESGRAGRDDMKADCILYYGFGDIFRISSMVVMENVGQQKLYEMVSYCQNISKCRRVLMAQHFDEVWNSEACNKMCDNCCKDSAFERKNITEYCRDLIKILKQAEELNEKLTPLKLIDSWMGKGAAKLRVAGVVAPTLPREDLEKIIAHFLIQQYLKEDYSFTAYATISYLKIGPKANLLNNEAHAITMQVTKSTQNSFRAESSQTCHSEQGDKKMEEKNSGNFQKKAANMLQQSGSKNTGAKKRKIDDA
Chain of Thyrotropin receptor (Homo sapiens) (P16473 whole entry, looked up): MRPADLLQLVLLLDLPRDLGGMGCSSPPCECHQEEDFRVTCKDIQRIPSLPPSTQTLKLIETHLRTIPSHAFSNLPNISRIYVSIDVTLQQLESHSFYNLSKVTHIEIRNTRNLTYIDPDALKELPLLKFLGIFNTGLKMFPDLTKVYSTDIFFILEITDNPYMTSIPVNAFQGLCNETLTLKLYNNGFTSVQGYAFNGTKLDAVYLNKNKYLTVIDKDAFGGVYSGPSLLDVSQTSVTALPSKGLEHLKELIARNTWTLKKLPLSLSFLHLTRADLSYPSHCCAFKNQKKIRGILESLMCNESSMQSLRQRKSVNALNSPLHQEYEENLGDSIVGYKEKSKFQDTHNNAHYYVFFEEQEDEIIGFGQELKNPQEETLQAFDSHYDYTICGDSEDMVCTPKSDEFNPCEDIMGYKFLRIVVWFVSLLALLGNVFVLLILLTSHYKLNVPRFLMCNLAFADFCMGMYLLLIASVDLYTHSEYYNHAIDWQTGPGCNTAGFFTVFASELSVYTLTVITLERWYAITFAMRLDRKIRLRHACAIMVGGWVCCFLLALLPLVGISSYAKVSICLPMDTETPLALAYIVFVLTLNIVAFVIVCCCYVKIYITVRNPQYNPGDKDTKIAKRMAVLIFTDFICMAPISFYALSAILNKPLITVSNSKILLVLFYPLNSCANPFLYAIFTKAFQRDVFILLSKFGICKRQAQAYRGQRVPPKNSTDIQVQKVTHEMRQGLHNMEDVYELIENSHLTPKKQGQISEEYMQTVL

| SMILES | outcome [1] | Potency [2] | outcome [3] | Potency [4] | Potency [5] | outcome [6] | Potency [7] | Potency [8] | Potency [9] | outcome [10] | outcome [11] | activation [12] | outcome [13] | activity change, negative = inhibition [14] | max response [14, 18] | max response [14, 19] | Potency [15] | Potency [16] | Potency [17] |
| --- | --- | --- | --- | --- | --- | --- | --- | --- | --- | --- | --- | --- | --- | --- | --- | --- | --- | --- | --- |
| C[C@H]1C2Cc3ccc(O)cc3[C@]1(C)CCN2CC1CC1 | inactive | inactive | inactive | inactive | inactive | inactive | inactive | inactive | inactive | inactive | inactive | 1.81% (inactive) | inactive |  |  |  |  |  |  |
| COC(=O)C(N)CCCN=C(N)N[N+](=O)[O-] (stereo not drawn) | inactive | inactive | inactive |  | inactive | inactive | inactive | inactive | inactive | inactive | inactive | 1.06% (inactive) | inactive |  |  |  |  |  |  |
| CC12CCC3C(CCC4=C(O)C(=O)CCC43C)C1CCC2=O (stereo not drawn) | inactive | inactive | inactive | inactive | inactive | inactive | inactive | inactive | inactive | inactive |  |  | inactive |  |  |  |  |  |  |
| CC(C)(O)C1C2OC(=O)C1[C@]1(O)C[C@H]3O[C@]34C(=O)O[C@H]2[C@]14C (stereo partly drawn) (tested in a mixture with another compound) | inactive | inactive | inactive |  | inactive | inactive | inactive | inactive | inactive | inactive | inactive | 0.625% (inactive) | inactive |  |  |  |  |  |  |
| CN1CCC23CCCC[C@H]2C1Cc1ccc(O)cc13 (stereo partly drawn) | inactive | inactive | inactive |  | inactive | inactive | inactive | inactive | inactive | inactive | inactive | 0.625% (inactive) | inactive | 0.333% (inactive) | 15.7% | 15.2% |  |  |  |
| CCN(CC)C(=O)N[C@@H]1C[C@@H]2c3cccc4[nH]cc(c34)C[C@H]2N(C)C1 | inactive | inactive | inactive |  | inactive | inactive | inactive | inactive |  | inactive | inactive | -2.62% (inactive) | inactive | -3.98% (inactive) | 28.2% | 24% |  |  |  |
| CCN1C[C@]2(C)CC[C@H](O)[C@@]34[C@@H]5C[C@@H]6[C@@H](OC)C[C@@](O)(C5[C@H]6O)[C@@H](C[C@@H]23)[C@@H]14 | inactive | inactive | inactive | inactive | inactive | inactive | inactive | inactive | inactive | inactive | inactive | 0.875% (inactive) | inactive | 1.56% (inactive) | -17.1% | -16.8% |  |  |  |
| CCC(CO)NC(=O)[C@@H]1C=C2c3cccc4[nH]cc(c34)C[C@H]2N(C)C1 (stereo partly drawn) | inactive |  | inactive |  | inactive | inactive | inactive | inactive | inactive | inactive | inactive | -2.81% (inactive) | inactive | 0.713% (inactive) | -10.2% | -11.2% |  |  |  |
| CC(C)=C/C(C)=N\Nc1nncc2ccccc12 |  |  |  |  |  |  |  |  |  |  |  |  |  |  |  |  | inactive | inactive | inactive |
| CCCN1CCCC(c2cccc(O)c2)C1 (stereo not drawn) | inactive | inactive | inactive | inactive | inactive | inactive | inactive | inactive | inactive | inactive | inactive | -4.62% (inactive) | inactive |  |  |  |  |  |  |
| COc1ccc2c3c1O[C@H]1C(=O)CC[C@@]4(O)C(C2)N(CC2CC2)CCC314 (stereo partly drawn) | inactive | inactive | inactive | inactive | inactive | inactive | inactive | inactive | inactive | inactive | inactive | 2.19% (inactive) | inactive |  |  |  |  |  |  |
| C[C@]12CC[C@H]3[C@@H](CCC4C[C@H](O)CC[C@@]43C)[C@@H]1CC[C@@H]2O (stereo partly drawn) | inactive | inactive | inactive | inactive |  | inactive | inactive | inactive | inactive | inactive | inactive | 1.31% (inactive) | inactive |  |  |  |  |  |  |
| COc1cc(C=C(C#N)C#N)cc(O)c1O | inactive | inactive | inactive | inactive | inactive | inactive | inactive |  | 39.8 µM (active) | inactive | inactive | 2.88% (inactive) | inactive | -2.14% (inactive) | 23.5% | 22.3% |  |  |  |
| NCC#Cc1ccccc1 | inactive | inactive | inactive | inactive | inactive | inactive | inactive | inactive | inactive | inactive | inactive | 1.69% (inactive) |  | -4.59% (inactive) | -80.1% | -81.6% |  |  |  |

— PubChem BioAssay (NCATS)
